Assay outcomes deposited in PubChem by several laboratories.
AI-2 QS mod: modulates the Vibrio harveyi AI-2 quorum sensing system. actives 0.4% (n = 300,000). Vibrio harveyi JMH597 AI-2 luminescence/OD600 ratio, 9 h; stronger effect = lower value; strain lacks LuxN and CqsS sensors; 0 = neutral-control median. AID 2094. activity change, % at 7.5 µM; in the data active = activity change below about -75%, passing the limit was not always enough;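 also: luminescence divided by OD600 gain over 9 h not by final OD600 alone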
PREPL inh: inhibits the human prolyl oligopeptidase-like enzyme | Q4J6C6 | recombinant PREPL, fluorescence polarization activity-based probe | inhibition, % at 5.96 µM | actives 0.68% (n = 320,000); in the data active = inhibition above about 43%;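 also: 0% = enzyme with DMSO and 100% = wells lacking enzyme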
ALR H2O2 inh: inhibitors of human sulfhydryl oxidase ALR. P55789. purified ALR, DTT oxidation, H2O2 HRP-luminol luminescence. inhibition, % (test concentration not listed). actives 3.8% (n = 290,000);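 active = mean replicate inhibition above about 79%, with every replicate also reaching it, limit read from the data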
Target sequence (P55789 whole entry, looked up): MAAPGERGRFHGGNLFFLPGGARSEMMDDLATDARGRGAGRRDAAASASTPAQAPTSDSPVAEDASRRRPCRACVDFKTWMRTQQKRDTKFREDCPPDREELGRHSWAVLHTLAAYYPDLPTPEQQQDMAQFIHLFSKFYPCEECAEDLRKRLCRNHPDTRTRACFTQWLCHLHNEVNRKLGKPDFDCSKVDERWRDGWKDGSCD
CHT block: human CHT choline transport inhibition; Q9GZV3; CHT-expressing cells, membrane potential dye, choline response; stronger effect = lower value; B-score at 10 µM; actives 0.86% (n = 310,000); AID 488975;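 active = B-score over 3 SD under the library average, and starting fluorescence ratio not unusually high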;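 also: choline stimulus applied at its EC90 after an EC20 pre-addition; B-score computed on integrated fluorescence ratio after choline addition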
CHT PAM: human CHT allosteric activation; CHT-expressing cells, membrane potential dye, choline EC20; stronger effect = higher value; LV-AA mutant CHT in HEK293 cells; AID 488977; actives 0.49% (n = 310,000); B-score at 10 µM;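 active = initial fluorescence not abnormally high and integrated response B-score, plate-corrected, over 3 SD above library mean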
CHT block conf: human CHT inhibition, confirmatory screen | actives 70% (n = 2,400) | shares compounds with CHT block | AID 493221 | CHT-expressing cells, choline membrane potential dye; LV-to-AA substituted CHT, HEK293 cells | CHT activity remaining % of control (stronger effect = lower value), % at 10 µM;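 active = choline transporter activity left, mean of duplicates at 10 µM, below buffer-only control mean minus 3 SD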;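 also: depolarization triggered by choline at its EC90 following an EC20 pre-addition; 0% = hemicholinium-3 full block and 100% = buffer-only control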
HEK293 CHT ctr: activity in parental HEK293 cells lacking CHT | membrane potential ratio readout (active if shifted either direction beyond buffer ±3SD; no single direction) at 10 µM | shares compounds with CHT block | membrane potential dye, choline response; active = decrease or increase beyond buffer ±3SD | actives 4% (n = 2,400);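 also: parental cells lack the transporter so any hit is non-specific; ratio is peak minus trough fluorescence over baseline after EC90 choline challenge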
Numbers without * were called inactive. An excerpt weighted towards active compounds, which were near 5% of everything screened.

Cc1cc(=O)[nH]c(SCC(=O)/C=C2\N(C)c3ccccc3C2(C)C)n1 was read as AI-2 QS mod 1, PREPL inh -87, ALR H2O2 inh 2, CHT block -5*, CHT PAM inactive, CHT block conf 69%* and HEK293 CHT ctr inactive.
`O=C(Nc1cccc(S(=O)(=O)NC2=NCCC2)c1)c1cc(Cl)ccc1[N+](=O)[O-]` gave AI-2 QS mod 10, PREPL inh 0, ALR H2O2 inh -6, CHT block -6.8*, CHT PAM inactive, CHT block conf 21%* and HEK293 CHT ctr inactive.
O=[N+]([O-])c1cc(NS(=O)(=O)c2ccc(Cl)nc2)ccc1Cl was read as AI-2 QS mod -1, PREPL inh 3, ALR H2O2 inh 1, CHT block -6.2*, CHT PAM inactive, CHT block conf 42%* and HEK293 CHT ctr inactive.
`CCC(=O)NC(Nc1nc(C)cs1)(C(=O)OC)C(F)(F)F` (stereo unspecified) gave AI-2 QS mod 4, PREPL inh 0, ALR H2O2 inh -3, CHT block inactive and CHT PAM inactive.
For CC(NCC(=O)Nc1cc(S(=O)(=O)N2CCOCC2)ccc1Cl)c1ccc(Cl)cc1Cl (stereo unspecified) the results were AI-2 QS mod 9, PREPL inh 19, ALR H2O2 inh -8, CHT block inactive and CHT PAM inactive.
Screening CCOC(=O)C1CCN(S(=O)(=O)c2ccc3c(c2)CC(C)N3C(=O)C2CCC2)CC1 (stereo unspecified) returned AI-2 QS mod 10, PREPL inh 7, ALR H2O2 inh -4, CHT block inactive and CHT PAM inactive.
`O=C(NNC(=S)Nc1ccccc1Cl)c1ccccc1Br` gave AI-2 QS mod -7, ALR H2O2 inh inconclusive, CHT block inactive and CHT PAM inactive.
CN(C(=O)COC(=O)C12CC3CC(CC(Cl)(C3)C1)C2)c1ccccc1 was read as PREPL inh 4.
Screening CCCOc1ccc(C(=O)NNC(=S)NC(=O)c2ccco2)cc1 returned AI-2 QS mod inconclusive, PREPL inh 9, ALR H2O2 inh 50, CHT block -7.9*, CHT PAM inactive, CHT block conf 54%* and HEK293 CHT ctr inactive.
Screening CN(Cc1ccccc1)C(=O)COC(=O)COc1ccc(C#N)cc1 returned AI-2 QS mod 6, PREPL inh 6, ALR H2O2 inh -7, CHT block -5.3*, CHT PAM inactive, CHT block conf 65%* and HEK293 CHT ctr inactive.
Screening CCc1ccnc(NS(=O)(=O)c2ccc3c(c2)CCO3)c1 returned AI-2 QS mod 22, PREPL inh 3, ALR H2O2 inh 2, CHT block inactive and CHT PAM inactive.
CC(Oc1ccc(Cl)cc1)C(=O)NNC(=S)NC(=O)c1ccco1 (stereo unspecified) was read as AI-2 QS mod 39, PREPL inh -2, ALR H2O2 inh 98*, CHT block -6.5*, CHT PAM inactive, CHT block conf 58%* and HEK293 CHT ctr inactive.
Screening O=C(O)c1cc([N+](=O)[O-])ccc1NCc1ccccc1Cl returned AI-2 QS mod 21, PREPL inh 19, CHT block -5.6*, CHT PAM inactive, CHT block conf inactive and HEK293 CHT ctr inactive.
Screening CC(=O)c1ccc(NC(=O)CSc2nccn2C)cc1 returned AI-2 QS mod 20, PREPL inh 8, ALR H2O2 inh inconclusive, CHT block inactive and CHT PAM inactive.
Cc1ccn2c(NC3CCCCC3)c(-c3cccc(SC4CCCCC4)c3)nc2c1 was read as PREPL inh 7 and ALR H2O2 inh -1.
Screening O=C(NCCCn1ccnc1)c1ccc(F)cc1 returned AI-2 QS mod 5, PREPL inh 15, ALR H2O2 inh -16, CHT block inactive and CHT PAM inactive.
`C=Cn1cc[n+](CC(=O)c2ccc(Br)cc2)c1` gave AI-2 QS mod 7, PREPL inh 30, ALR H2O2 inh 16, CHT block -6.8*, CHT PAM inactive, CHT block conf 30%* and HEK293 CHT ctr inactive.
`CCN(CC(=O)Nc1ccc2c(c1)OCCO2)CC(=O)Nc1ccc(C)c([N+](=O)[O-])c1` gave PREPL inh 23 and ALR H2O2 inh -27.
COc1ccc(-c2cc(C(F)(F)F)c3c(=O)n(-c4ccccc4)[nH]c3n2)cc1 was read as AI-2 QS mod 5, PREPL inh 0, ALR H2O2 inh 99*, CHT block -6*, CHT PAM inactive, CHT block conf 66%* and HEK293 CHT ctr 2.3*.
`CCOC(=O)N1CCC(NC(=O)Cn2nc(Cc3ccncc3)c3ccccc3c2=O)CC1` gave AI-2 QS mod 12, PREPL inh 12, CHT block inactive and CHT PAM inactive.
Screening CC(C)(C)OC(=O)N1Cc2ccccc2C[C@H]1C(=O)NCC(=O)NCC1CCCO1 (stereo partly specified) returned AI-2 QS mod 4, PREPL inh 4, ALR H2O2 inh -9, CHT block inactive and CHT PAM inactive.
`Cc1nnc(NCc2cccc(Cl)c2)c2ccccc12` gave AI-2 QS mod 31, PREPL inh -18, ALR H2O2 inh 2, CHT block -10*, CHT PAM inactive, CHT block conf 20%* and HEK293 CHT ctr inactive.
Screening CCN1CCN(CC(=O)Nc2ccc(S(=O)(=O)N3C(C)CCCC3C)cc2)CC1 (stereo unspecified) returned AI-2 QS mod 12, PREPL inh 3, ALR H2O2 inh 0, CHT block -5.8*, CHT PAM inactive, CHT block conf 25%* and HEK293 CHT ctr inactive.
For CC(C)C(=O)Nc1cccc(NC(=O)c2ccc(Cl)cc2Cl)c1 the results were AI-2 QS mod 19, PREPL inh -10, ALR H2O2 inh 5, CHT block -9.4*, CHT PAM inactive, CHT block conf 43%* and HEK293 CHT ctr inactive.
`C/C(N)=C(/C#N)C(=O)CSc1ccc2c(c1)OCCO2` gave AI-2 QS mod 16, PREPL inh 18, ALR H2O2 inh 23, CHT block inactive and CHT PAM inactive.
